SARS PLP yeast: inhibitors of SARS-CoV papain-like protease in yeast | S. cerevisiae expressing SARS-CoV PLpro, growth rescue | Potency, µM (top dose mostly 32.9 µM), without a hit: top-dose activity, positive = growth rescue, hits mostly activators | actives 0.19% (n = 330,000); calls by dose curve; note: potency is the fitted concentration of half-maximal effect; 0% is about no effect; nearly all actives have a fitted effect of over 55% in size
Pf growth 48h: inhibits P. falciparum growth in the first generation, 48 h; P. falciparum luciferase growth in erythrocytes, 48 h; Potency, µM (series often up to 28.7 µM), for inactives: at the highest dose activity change, negative = inhibition, usual class: inhibitors; actives 5.9% (n = 310,000); AID 504832; note: potency is the fitted concentration of half-maximal effect; % is set by controls: 0 for no effect and ±100 for the full control effect
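Luminescence readout; reporter = integrated firefly luciferase in P. falciparum. RBC culture at 2% hematocrit, 0.1% parasitemia final, 37 C/5% CO2; decreased signal taken as growth inhibition.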
NS1 inh: influenza NS1 inhibition. actives 0.4% (n = 270,000). Potency, µM (highest dose often 46.1 µM), without a hit: top-dose activity, positive = more growth. AID 2326; calls by dose curve; note: potency is the fitted concentration of half-maximal effect; actives are rising curves; nearly all actives have a fitted effect of over 50% in size
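Read-out: OD600 growth recovery of NS1-expressing budding yeast. Cells grown overnight at 30C in -URA glucose medium, washed, resuspended and diluted 1:100 in 2% galactose assay medium, pH 6.0. Same strain lacking NS1 served as positive control.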
CHX counter: affects cycloheximide protein synthesis inhibition readout, counter-screen | cell reporter, cycloheximide protein synthesis inhibition counterscreen | actives 12% (n = 300,000) | max response, %; in the data active = max response mostly above about 13%, no sharp cut-off; inactive = mostly below about 14%; note: read at 38.3 µM for the half of the compounds with a filed dose; 0% is about no effect
Pf growth 96h: inhibits malaria parasite growth, 96 h; actives 6.9% (n = 320,000); P. falciparum luciferase reporter growth, 96 h; AID 504834; Potency, µM (series often up to 28.7 µM), for the others: at the highest dose activity change, negative = inhibition, actives largely listed as inhibitors; note: potency is the fitted concentration of half-maximal effect; % is set by controls: 0 for no effect and ±100 for the full control effect
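Cell-based qHTS: luciferase-tagged P. falciparum in erythrocytes (2% hematocrit, 0.05% parasitemia final) incubated with compounds for 96 hours, 37 C, 5% CO2; luciferase detection reagent then added and luminescence measured.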
Shiga toxin inh: Shiga toxin inhibition; actives 9.2% (n = 290,000); AID 2315; Vero cells, Shiga toxin protein synthesis inhibition reporter; inhibition, % at 38.7 µM; in the data active = inhibition mostly above about 28%, no sharp cut-off; inactive = mostly below about 43%; note: 0% is about no effect
An asterisk follows results filed as active; [ ] = another dose, or the depositor's remark. Only some compounds are listed: those with a hit (about 21% of all), similar ones and a draw of the others. Unless noted, calls come from the whole dose curve; as a rule, active = well fitted inhibition curve with a large enough effect; inconclusive = small, poorly fitted or top-dose-only effect, or another doubt; inactive = no such curve, though single readings can be large or run the other way.

Results for O=C(Nc1ccccc1)N1CCCN(c2ccc(C(F)(F)F)cc2[N+](=O)[O-])CC1 ?
SARS PLP yeast: 0%; Pf growth 48h: 13µM*; NS1 inh: -2%; CHX counter: -4; Pf growth 96h: 10µM*; Shiga toxin inh: -2

Results for O=C(Nc1sc2c(c1C(=O)NC1CCCCC1)CCC2)c1ccco1 ?
Pf growth 48h: 4%; NS1 inh: -44%; CHX counter: 16; Pf growth 96h: -12%[5.75 µM]; Shiga toxin inh: 26

Results for COc1cccc(/C=N/NC(=O)CSc2cccc3cccnc23)c1 ?
SARS PLP yeast: -6%; Pf growth 48h: -20%; NS1 inh: -65%; CHX counter: 13; Pf growth 96h: inconclusive; Shiga toxin inh: 31

How did CCOc1ccc(CC(=NCCc2ccccc2)C2=C(O)CC(C)(C)CC2=O)cc1OCC do in these assays?
SARS PLP yeast: -9%; Pf growth 48h: inconclusive; NS1 inh: -43%; CHX counter: -3; Pf growth 96h: inconclusive; Shiga toxin inh: -7

How did Cc1cc(C)n2nc(Sc3ncccc3[N+](=O)[O-])nc2n1 do in these assays?
SARS PLP yeast: 0%; Pf growth 48h: inconclusive; NS1 inh: 4%; CHX counter: -2; Pf growth 96h: -15%; Shiga toxin inh: -8

Results for Cc1ccc(OCC(=O)N2CCc3ccccc3C2)c(C)c1 ?
SARS PLP yeast: -9%; Pf growth 48h: 6%; NS1 inh: -59%; CHX counter: 11*; Pf growth 96h: -1%; Shiga toxin inh: 33

Results for COc1ccc(NC(=O)/C=C/c2ccco2)cn1 ?
SARS PLP yeast: 3%; Pf growth 48h: 245%; NS1 inh: 11%; CHX counter: 36*; Pf growth 96h: 181%; Shiga toxin inh: 90*

Results for CCN1CCN(C(=O)Nc2ccc(Cc3ccc(NC(=O)N4CCN(CC)CC4)cc3)cc2)CC1 ?
SARS PLP yeast: -1%; Pf growth 48h: inconclusive; NS1 inh: -2%; CHX counter: 1; Pf growth 96h: 10µM*; Shiga toxin inh: -14

What do the screens show for `COc1ccc(C(=O)Nc2ccc(CN3CCCCC3)cc2)cc1`?
SARS PLP yeast: -1%; Pf growth 48h: -7%; NS1 inh: 4%; CHX counter: 7; Pf growth 96h: -3%; Shiga toxin inh: 35

What do the screens show for `CCCCCc1nc2c(c(=O)c3ccccc3n2C)c(=O)n1Cc1ccc(OC)cc1`?
SARS PLP yeast: 0%; Pf growth 48h: inconclusive; NS1 inh: 0%; CHX counter: -2; Pf growth 96h: inconclusive; Shiga toxin inh: -5

Results for CN(C)CCNC(=S)Nc1ccc(-c2nc3ccccc3[nH]2)cc1 ?
SARS PLP yeast: -5%; Pf growth 48h: -47%; CHX counter: 46*; Pf growth 96h: inconclusive; Shiga toxin inh: 122*

What do the screens show for `O=C(CCc1nnc(-c2ccccc2)o1)NCc1cc(F)ccc1F`?
SARS PLP yeast: 1%; Pf growth 48h: -10%; NS1 inh: 1%; CHX counter: 17*; Pf growth 96h: inconclusive; Shiga toxin inh: 29

How did COc1ccc(C)cc1NC(=O)CN1CCN(c2ccccc2F)CC1 do in these assays?
SARS PLP yeast: -9%; Pf growth 48h: 13µM*; NS1 inh: -42%; CHX counter: 1; Pf growth 96h: 0%; Shiga toxin inh: -17

What do the screens show for `COc1ccc(N(C)C(=O)c2cc3c(s2)-c2c(C)cccc2OC3)c(OC)c1`?
SARS PLP yeast: -3%; Pf growth 48h: inconclusive; NS1 inh: -1%; CHX counter: 9; Pf growth 96h: inconclusive; Shiga toxin inh: 6

What do the screens show for `COc1ccc(C(=O)c2ccc(N3CCOCC3)c([N+](=O)[O-])c2)cc1`?
SARS PLP yeast: 0%; Pf growth 48h: 10%; NS1 inh: 1%; CHX counter: -2; Pf growth 96h: 19%; Shiga toxin inh: -3

What do the screens show for `CC(C)c1ccc(/C=C2\SC(=O)N(CC(=O)NCCCn3ccnc3)C2=O)cc1`?
SARS PLP yeast: -4%; Pf growth 48h: 134%; NS1 inh: 5%; CHX counter: 39*; Pf growth 96h: 138%; Shiga toxin inh: 69*
